Compound activity: PubChem, National Center for Advancing Translational Sciences (NCATS)
USP2a inh = qHTS Assay for Inhibitors of Ubiquitin-specific Protease USP2a Using CHOP2 as the Reporter; AID 463254, 2010; Potency, µM (doses to about 38.3 µM), actives largely listed as inhibitors; 0.01% of 330,000 active; USP2 core, Ub-CHOP2 coupled fluorogenic reporter, 485/531
Target sequence (O75604 whole entry, looked up): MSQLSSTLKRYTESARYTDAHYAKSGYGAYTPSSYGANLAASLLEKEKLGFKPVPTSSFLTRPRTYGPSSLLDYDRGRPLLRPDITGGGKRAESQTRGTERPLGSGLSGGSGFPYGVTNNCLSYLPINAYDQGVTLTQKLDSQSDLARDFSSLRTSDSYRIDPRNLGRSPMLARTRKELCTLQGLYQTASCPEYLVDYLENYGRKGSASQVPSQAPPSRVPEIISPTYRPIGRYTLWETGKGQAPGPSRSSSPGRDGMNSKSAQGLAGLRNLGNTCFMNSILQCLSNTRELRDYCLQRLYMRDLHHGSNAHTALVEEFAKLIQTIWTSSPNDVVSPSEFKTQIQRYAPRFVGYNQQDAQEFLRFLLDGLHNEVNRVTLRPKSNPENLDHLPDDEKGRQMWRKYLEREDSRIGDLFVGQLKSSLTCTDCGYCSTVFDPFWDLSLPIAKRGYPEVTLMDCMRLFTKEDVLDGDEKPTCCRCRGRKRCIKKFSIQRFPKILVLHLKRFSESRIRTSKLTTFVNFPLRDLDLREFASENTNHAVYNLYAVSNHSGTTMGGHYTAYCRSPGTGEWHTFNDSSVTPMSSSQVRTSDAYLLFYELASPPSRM
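Deubiquitinase activity read as fluorescence (485/531 nm) after Ub-CHOP2 cleavage activates the enterokinase reporter on its substrate; USP2 core 10nM, Ub-CHOP2 and substrate 25nM each, 30min compound preincubation then 60min RT; data normalized to NEM, curves fitted.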
ATXN2 expr inh = Primary qHTS for Inhibitors of ATXN expression; Potency, µM (doses to about 57 µM), hits mostly inhibitors; 0.72% of 360,000 active; HEK-293 ATXN2-luciferase reporter, luminescence, 24 h; also: nearly all actives have a fitted effect of over 55% in size
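ATXN2-luciferase reporter cells (luciferase flanked by upstream and downstream ATXN2 gene portions) were treated 24 h at 37 °C with compounds at up to 57 uM. SteadyGlo luminescence gave expression; GF-AFC fluorescence gave viability.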
IL1B secr inh = qHTS for Inhibitors of Inflammasome Signaling: IL-1-beta AlphaLISA Primary Screen. THP-1 LPS/ATP IL-1B secretion, AlphaLISA, 16 h; hits give low values. activity change, % at 57.5 µM. 4.7% of 360,000 active. AID 743279, 2014; in the data active = activity change below about -50%; inconclusive = mostly about -30% to -49%
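THP-1 cells pretreated 1 hr with compounds (up to 57.5 uM final), then stimulated with LPS (250 ng/mL final) plus ATP (1.25 mM final); secreted IL-1B measured by AlphaLISA after 16 hr, decreased signal indicating inhibition.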
ATXN viability = Viability Counterscreen for Primary qHTS for Inhibitors of ATXN expression. S2 cells (HEK-293 line with an ATXN2-luciferase reporter) viability, CellTiter-Fluor protease fluorescence, 24 h. Potency, µM (top dose mostly 56.7 µM), usual class: cytotoxic. 0.49% of 400,000 active; also: nearly all actives have a fitted effect of over 40% in size
USP1-UAF1 inh = Inhibitors of USP1/UAF1: Primary Screen. Potency, µM (doses to about 57.1 µM), hits mostly inhibitors. AID 743255, 2014. recombinant USP1/UAF1, Ub-Rhodamine cleavage fluorescence. 0.23% of 390,000 active. Ubiquitin carboxyl-terminal hydrolase 1 (Homo sapiens), O94782; also: nearly all actives have a fitted effect of over 60% in size
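Step one: compound is pinned into 1nM USP1/UAF1 in HEPES pH 7.8 buffer with TCEP. Step two: 15 min room-temperature incubation. Step three: Ub-Rho (150nM final) starts cleavage, tracked by fluorescence over six one-minute reads.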
Large screens that a line does not name were inactive. Compounds with a hit are over-represented: about 4.8% of the library has one in this group of screens. Unless noted, calls follow the shape of the dose curve; as a rule, active = well fitted curve in the direction sought with a large enough effect; inconclusive = small, poorly fitted or top-dose-only effect, or another doubt; inactive = no such curve, though single readings can be large; an effect the other way counts as inactive or inconclusive.

Cc1cccn2c(=O)c3cc(C(=O)NCCN4CCOCC4)c(=N)n(CCc4ccccc4)c3nc12	IL1B secr inh -63
CC(C)Cn1nc(NC(=O)c2cccs2)c2cc3ccccc3nc21	none (no result: ATXN2 expr inh, ATXN viability)
COc1cc(NC(=O)COc2ccccc2[N+](=O)[O-])ccc1NC(=O)c1cccs1	ATXN2 expr inh inconclusive, ATXN viability 12.6µM
CC1CCN(S(=O)(=O)c2ccc(C(=O)Nc3nnc(C4CC4)o3)cc2)CC1	ATXN2 expr inh inconclusive
CCOc1cc(CNCCO)cc(Br)c1OCc1ccccc1Cl	IL1B secr inh inconclusive
CCc1ccc(NC(=O)CN(C)S(=O)(=O)c2ccc3c(c2)c(=O)n(C)c(=O)n3C)cc1	none (no result: USP2a inh, IL1B secr inh)
CCc1ccc(NC(=O)CSc2nc(=O)n(CCCN3CCOCC3)c3c2CCC3)cc1	none
O=S(=O)(c1ccccc1Br)N(CC(O)COCc1ccccc1)C1CC1 (stereo not drawn)	none
CSc1ccc(CN(C)C(=O)CNC(=O)CNS(=O)(=O)c2ccc(C)c(C)c2)cc1	USP1-UAF1 inh inconclusive
Cc1ccc(-n2c(N)cc(=O)nc2SCC(=O)NC2CCCCC2)cc1C	none
O=C(c1ccc(Cl)cc1)N1CCN(c2ccnc3cc(Cl)ccc23)CC1	ATXN2 expr inh inconclusive, IL1B secr inh -92.2
C[n+]1c(-c2ccccc2)cc2c(=Cc3ccccc3)c3ccccc3n21	ATXN2 expr inh 9.5µM, IL1B secr inh -100, USP1-UAF1 inh 4µM (no result: USP2a inh, ATXN viability)
COc1ccc(NC(=S)N(CCN2CCOCC2)Cc2cc3cc4c(cc3[nH]c2=O)OCCO4)cc1	IL1B secr inh -61.0
CCCCOc1ccc(C(C)NC(=O)CN2C(=O)CSc3ccc(S(=O)(=O)N4CCOCC4)cc32)cc1 (stereo not drawn)	none (no result: USP2a inh, ATXN2 expr inh, IL1B secr inh, ATXN viability)
O=C(CSc1ccc(-c2ccccc2)nn1)Nc1ccc2c(c1)OCCO2	none
CCn1cc(CN2CCCC(CO)(Cc3ccc(F)cc3)C2)c2ccccc21 (stereo not drawn)	ATXN2 expr inh inconclusive, IL1B secr inh -65
O=[N+]([O-])c1ccc(S(=O)(=O)c2ccccc2)nc1	USP1-UAF1 inh inconclusive (no result: ATXN2 expr inh, ATXN viability)
N#C/C(=C/c1ccc(O)c(O)c1)C(=O)NCc1ccc(Cl)cc1	none
CCC(=O)Nc1ccc(C(=O)Cn2ncc(Cl)c(Cl)c2=O)cc1	IL1B secr inh -96, ATXN viability 25µM (no result: ATXN2 expr inh)
Cc1nc2c(-c3ccc(F)cc3)cnn2c(N)c1-c1ccccc1	ATXN2 expr inh inconclusive, IL1B secr inh -73.4, ATXN viability inconclusive
CCc1cccc(NC(=O)CCn2c(=O)c3cccn3c3cccnc32)c1	none (no result: USP2a inh, ATXN2 expr inh, IL1B secr inh, ATXN viability)
COc1cccc(Cl)c1NC(=O)N1CCN(c2cc(C)nc3ccccc23)CC1	ATXN2 expr inh inconclusive, IL1B secr inh -71.2, ATXN viability inconclusive
OC1Cc2ccccc2C1Nc1cccc(C(F)(F)F)c1 (stereo not drawn)	IL1B secr inh -66.1 (no result: USP2a inh)
CN1CCO/C1=C(\C(Cl)=C(Cl)Cl)[N+](=O)[O-]	none
O=C(Nc1cccc(C(F)(F)F)c1)c1cccnc1N1CCN(CCO)CC1	ATXN viability inconclusive
CC(C)C(N)c1csc(NC(=O)Nc2ccccc2C(C)(C)C)n1 (stereo not drawn)	IL1B secr inh -60.0 (no result: USP2a inh, USP1-UAF1 inh)
CN(C)CCCN(C(=O)c1cc(-c2cccs2)nc2ccccc12)c1nc2ccc(F)cc2s1	ATXN2 expr inh inconclusive, IL1B secr inh -59, ATXN viability inconclusive
COC[C@H](c1ccc(C(F)(F)F)cc1)N1CCN(C2(C)CCN(C(=O)c3c(C)ncnc3C)CC2)C[C@H]1C	none (no result: USP2a inh, ATXN2 expr inh, IL1B secr inh, USP1-UAF1 inh)
COC(=O)[C@@H]1CCCN1Cc1ccc2c(c1)CN(Cc1ccc(OC)c(C)c1)CCO2	none (no result: USP2a inh, ATXN2 expr inh, IL1B secr inh, USP1-UAF1 inh)
Oc1ccc(/C=N/Nc2cc(N3CCOCC3)nc(N3CCOCC3)n2)cc1O	none
FC(F)(F)c1cc(Cl)c2nc(-c3ccccc3)c(Cc3ccccc3)n2c1	none (no result: USP2a inh, USP1-UAF1 inh)
CCCCCCCCCCCCCCCC(=O)OC[C@@H](COP(=O)([O-])OCC[N+](C)(C)C)OC(=O)CCCCCCCCCCCCCCC	none (no result: USP2a inh, ATXN2 expr inh, IL1B secr inh, USP1-UAF1 inh)
Cc1nc(N/N=C/c2cccc(F)c2)cc(N2CCOCC2)n1	IL1B secr inh -96.7
O=S(=O)(c1ccc(-c2csc(=Nc3ccccc3)n2CCCN2CCOCC2)cc1)N1CCOCC1	IL1B secr inh -61
NC(c1csc(Nc2cc(Oc3ccccc3)ncn2)n1)C1CCCCC1 (stereo not drawn)	ATXN2 expr inh inconclusive, ATXN viability inconclusive (no result: USP2a inh, USP1-UAF1 inh)
COC(=O)N1C(=O)[C@@](Cc2ccccc2)(c2ccccc2)N1C(=O)OC	ATXN2 expr inh inconclusive, IL1B secr inh -95.1, ATXN viability inconclusive
CN(C)c1nc(Cc2ccc(NC(=O)c3ccc4ccccc4c3)cc2)nc(Cl)c1CC(=O)O	none (no result: USP2a inh, IL1B secr inh, ATXN viability, USP1-UAF1 inh)
CCOC(=O)[C@]12CCCC=C1N(Cc1ccc(Cl)cc1Cl)C(=O)[C@H](CC(=O)NCCCCc1ccccc1)C2	ATXN viability inconclusive (no result: USP2a inh, USP1-UAF1 inh)
CCOc1ccccc1Nc1nc(-c2ccc(C)cc2)c(CC(=O)O)s1	none (no result: USP2a inh, IL1B secr inh)
CC(C)C[C@H]1CN=C(Nc2ccccc2)N1CC1CCCC1	ATXN viability inconclusive
NC(=O)CCN1CCN(CCOC2Cc3cc(Cl)ccc3Sc3ccccc32)CC1 (stereo not drawn)	IL1B secr inh -52.7, ATXN viability inconclusive
CCN1CCN(Cc2ccc(NC(=O)c3ccc(C)c(NC(=O)c4ccc5n[nH]nc5c4)c3)cc2C(F)(F)F)CC1	none
CCN(CC)CCNCc1cc(Cl)ccc1OCc1ccccc1F	IL1B secr inh -90
COc1ccc(N2CC(c3nc(-c4ccccc4C)no3)CC2=O)cc1Cl (stereo not drawn)	USP1-UAF1 inh inconclusive (no result: USP2a inh, IL1B secr inh)
O=C(/C=C/c1ccco1)Nc1ccc2c(c1)OCCO2	IL1B secr inh -70
O=C(c1noc2c1CCCC2)N1CCC(CO)(Cc2ccccc2Cl)CC1	IL1B secr inh -81.2
